# Sampled rows, rich in hits. Any-hit rate of the full collection: about 19%.
# DT40 TDP1 no CPT – qHTS for Inhibitors of human tyrosyl-DNA phosphodiesterase 1 (TDP1): qHTS in cells in absence of CPT. hit rate 15% among 420,000. DT40 Tdp1-/- hTDP1 cells, no CPT, ATP luminescence, 48 h. Potency, µM (series often up to 46.2 µM), without a hit: top-dose activity change, negative = growth inhibition, hits mostly inhibitors; also: potency is read from the fitted curve at half-maximal effect; % is scaled to controls: 0 for no effect and ±100 for the full control effect; nearly all actives have a fitted effect of over 55% in size
#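 Chicken DT40 Tdp1-/- cells stably complemented with human TDP1 were seeded at 400 cells/well with DMSO in place of 20 nM camptothecin. After compound pinning, cells grew at least 48 hr at 37 °C; viability read by CellTiter-Glo luminescence.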
# TGFb SMAD3 inh – qHTS for Inhibitors of TGF-b; Potency, µM (doses to about 46.1 µM), for the others: at the top dose activity, negative = inhibition, actives largely listed as inhibitors; hit rate 1.2% among 410,000; AID 588855, 2011; HepG2 CAGA-GFP TGF-b/SMAD3 reporter, GFP fluorescence, 18 h; TGF-beta stimulated, 500 pg/mL final; also: potency is read from the fitted curve at half-maximal effect; % is scaled to controls: 0 for no effect and ±100 for the full control effect; nearly all actives have a fitted effect of over 65% in size
#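 Inhibition of TGF-beta-driven CAGA-GFP reporter expression in HEPG2 cells is measured by cellular GFP fluorescence after 18 h stimulation with 500 pg/mL recombinant TGF-beta in 1% FBS medium at 37 degrees C.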
# TDP1 cell CPT – qHTS for Inhibitors of human tyrosyl-DNA phosphodiesterase 1 (TDP1): qHTS in cells in presence of CPT; Potency, µM (highest dose often 46.2 µM), without a hit: at the highest dose activity change, negative = growth inhibition, usual class: inhibitors; hit rate 12% among 420,000; chicken DT40 Tdp1-/-;hTDP1 cells + 20 nM CPT, ATP luminescence, 48 h; also: potency is read from the fitted curve at half-maximal effect; % is scaled to controls: 0 for no effect and ±100 for the full control effect; nearly all actives have a fitted effect of over 55% in size
#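 Chicken DT40 Tdp1-/- cells complemented with human TDP1, 400 cells/well, exposed to compounds plus 20 nM camptothecin for at least 48 h at 37 C; viability read as ATP content by CellTiter-Glo luminescence.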
# IL1B secr inh – qHTS for Inhibitors of Inflammasome Signaling: IL-1-beta AlphaLISA Primary Screen; activity change, % at 57.5 µM; THP-1 LPS/ATP IL-1B secretion, AlphaLISA, 16 h; stronger effect = lower value; hit rate 4.7% among 360,000; in the data active = activity change below about -50%; inconclusive = mostly about -30% to -49%; also: % is scaled to controls: 0 for no effect and ±100 for the full control effect
#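 THP-1 cells pretreated 1 hr with compounds (up to 57.5 uM final), then stimulated with LPS (250 ng/mL final) plus ATP (1.25 mM final); secreted IL-1B measured by AlphaLISA after 16 hr, decreased signal indicating inhibition.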
# HepG2 tox – qHTS for Inhibitors of TGF-b: Cytotox Counterscreen. AID 588856, 2011. HepG2 CAGA-GFP viability, ATP luminescence, 18 h. hit rate 0.76% among 410,000. Potency, µM (titrated, usually from 46.1 µM), for the others: at the highest dose activity change, negative = cytotoxicity, usual class: cytotoxic; also: potency is read from the fitted curve at half-maximal effect
#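 HepG2 CAGA-GFP cells (1000/well, DMEM with 1% FBS) received compound, then TGF-beta at 500 pg/mL final, and were incubated 18 hours at 37 degrees C. Viability was read by CellTiter-Glo luminescence. Media-only wells were set as complete cell-killing and DMSO as no toxicity.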
# TDP1 block – qHTS Assay for Inhibitors of Tyrosyl-DNA Phosphodiesterase (TDP1) | Tyrosyl-DNA phosphodiesterase 1 (Homo sapiens), Q9NUW8 | recombinant TDP1, AlphaScreen DNA substrate cleavage | Potency, µM (doses to about 130 µM), without a hit: at the highest dose activity change, negative = inhibition, usual class: inhibitors | hit rate 0.28% among 350,000; also: potency is read from the fitted curve at half-maximal effect; % is scaled to controls: 0 for no effect and ±100 for the full control effect; nearly all actives have a fitted effect of over 40% in size
# Target sequence (Q9NUW8 whole entry, looked up): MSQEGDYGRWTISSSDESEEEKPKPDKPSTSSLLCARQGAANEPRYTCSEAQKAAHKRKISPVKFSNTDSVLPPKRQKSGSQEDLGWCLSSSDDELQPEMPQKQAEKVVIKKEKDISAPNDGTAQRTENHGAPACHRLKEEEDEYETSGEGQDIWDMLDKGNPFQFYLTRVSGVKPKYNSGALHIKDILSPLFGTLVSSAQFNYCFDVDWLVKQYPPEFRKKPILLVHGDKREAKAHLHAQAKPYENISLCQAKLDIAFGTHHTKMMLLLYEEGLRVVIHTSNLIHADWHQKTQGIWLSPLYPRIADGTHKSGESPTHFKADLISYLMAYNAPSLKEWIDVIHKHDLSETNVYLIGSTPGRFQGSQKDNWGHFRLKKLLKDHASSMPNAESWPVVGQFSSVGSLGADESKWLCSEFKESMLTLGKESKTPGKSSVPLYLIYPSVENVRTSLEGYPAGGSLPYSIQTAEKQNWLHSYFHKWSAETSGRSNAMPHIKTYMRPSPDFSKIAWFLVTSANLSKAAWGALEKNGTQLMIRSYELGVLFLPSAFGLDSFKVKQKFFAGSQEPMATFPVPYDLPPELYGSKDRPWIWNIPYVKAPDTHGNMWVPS
#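 Here, a 5' biotin and 3' phosphotyrosine-FITC DNA oligonucleotide reports Tdp1 activity: intact substrate bridges AlphaScreen beads, while cleavage leaves a 3' phosphate and drops signal. All incubations at room temperature.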
# * = called active by the depositor; ? = inconclusive; . = not tested or not shown; ! = a repeat was not active; [ ] = remark or other dose. Unless noted, calls follow the shape of the dose curve; as a rule, active = well fitted curve in the direction sought with a large enough effect; inconclusive = small, poorly fitted or top-dose-only effect, or another doubt; inactive = no such curve, though single readings can be large; an effect the other way counts as inactive or inconclusive.
SMILES,DT40 TDP1 no CPT,TGFb SMAD3 inh,TDP1 cell CPT,IL1B secr inh,HepG2 tox,TDP1 block
O=C(Nn1c(-c2ccc(Br)cc2)nc2ccccc2c1=O)c1cccnc1,23µM*,10%,?,23,-9%,-1%
Cc1ccccc1CN1C(=O)C(C)Sc2ccc(-c3ccco3)cc21 (centres undefined),?,-1%,?,64,-31%,.
CCOc1ccc(CCNC(=O)c2ccc3c(c2)N(Cc2ccccc2)C(=O)c2ccccc2S3=O)cc1OCC (centres undefined),5.8µM*,0%,16µM*,.,-9%,5%
CCOC(=O)N(C(=O)c1ccccc1)c1ccccc1,?,?,?,.,-20%,.
Cc1ccc(-n2nc(C)c(C(=O)Nc3cccc(C(=O)NC4CC4)c3)n2)c(C)c1,8.2µM*,-5%,12µM*,-28,2%,2%
CSCCC(NC(=O)COc1ccccc1)C(=O)N1CCN(C(C)=O)CC1 (centres undefined),11%,0%,-3%,10,-5%,1%
O=c1[nH]c2cc(Cl)c(O)cc2o1,.,.,.,.,.,0%
COC(=O)CN1C(=O)[C@H]2[C@@H](/C=C/c3ccccc3)N3C(=O)CN(Cc4ccccc4)C(=O)[C@@]3(C)[C@H]2C1=O,-22%,-2%,-26%,11,-1%,.
O=C(CCCC(=O)NN=Cc1ccc(Cl)cc1Cl)NN=Cc1ccc(Cl)cc1Cl,?,6%,-14%,6,9%,.
CCOc1ccc(S(=O)(=O)NCCC(=O)NCc2ccncc2)cc1,0%,-17%,-1%,9,-13%,.
Cc1ccc(S(=O)(=O)N(CC(=O)Nc2ccccc2-c2ccccc2)c2ccc(C)cc2C)cc1,?,?,?,-3,-17%,0%
CCc1nnc2c3ccccc3nc(Nc3ccc(C(C)=O)cc3)n12,7.3µM*,-1%,?,.,2%,-4%
O=C(c1ccc(CN2CCc3ccccc3C2)cc1)N1CCCCC1,?,13%,-28%,8,-5%,-2%
CCOC(=O)C1=C[C@@H](C(C)(C)C)N(S(=O)(=O)c2ccc(C)cc2)[C@H]1c1ccccc1Cl,?,?,?,80,-25%,.
Cc1ccc2ncc(C)c(/C=C/c3ccc(N(C)C)cc3)c2c1,?,?,?,.,-92%,.
COc1ccccc1N1CCN(C(=O)c2cn(C)c3ccc(S(=O)(=O)N4CCOCC4)cc3c2=O)CC1,-2%,5%,2%,33,-3%,1%
Fc1cccc(-c2cc3nc(-c4ccccc4)cc(N4CCC5(CC4)OCCO5)n3n2)c1,23µM*,9%,?,-14,0%,.
NCCCN(Cc1ccc(Cl)c(Cl)c1)c1ccccn1,8.9µM*,.,10µM*,.,.,.
O=C(CSc1ccc(Cl)cc1)Nc1cccc(-c2nc3ccccc3[nH]2)c1,10µM*,?,9.2µM*,-9,-14%,-5%
Cc1ccnc(OC(C(=O)O)C(OCc2ccccc2)(c2ccccc2)c2ccc(C(F)(F)F)cc2)n1 (centres undefined),?,?,21µM*,9,-73%,4%
CC1CN(CCS(=O)(=O)c2cc(Cl)ccc2Cl)CC(C)O1 (centres undefined),?,-20%,?,-103*,-1%,1%
COc1cc2sc(-c3ccc(S(C)(=O)=O)cc3)c(C(=O)NCc3ccc(C)o3)c2cc1OC,13µM*,7%,?,3,-4%,2%
OC(c1ccc(F)cc1)C(CN1CCOCC1)c1ccccc1 (centres undefined),?,3%,-30%,19,0%,.
O=C1C=CC(=O)N1c1ccccn1,?,1%,?,-2,12%,.
O=C(Nc1ccc(Nc2ccccc2)cc1)c1cccc(F)c1,18µM*,0%,?,-15,-17%,9%
SMILES,DT40 TDP1 no CPT,TGFb SMAD3 inh,TDP1 cell CPT,IL1B secr inh,HepG2 tox,TDP1 block
Fc1ccccc1CCNc1c2c(nc3ncnn13)CCCC2,5.2µM*,-23%,9.2µM*,-1,-4%,6%
Cc1cccc(N(CC(=O)Nc2ccccc2-c2ccccc2)S(=O)(=O)c2ccccc2)c1C,23µM*,-22%,?,-5,-14%,0%
O=C(/C=C\Nc1ccccn1)c1ccc(Cl)cc1,?,-20%,?,-3,-47%,-3%
COc1ccc(-c2cc(C(F)(F)F)nc(SCC(=O)Nc3cc(C)on3)n2)cc1OC,-13%,1%,2%,0,-59%,4%
CCOC(=O)C1=C[C@@H](CC)N(S(=O)(=O)c2ccc(C)cc2)[C@H]1c1ccccc1,15µM*,?,23µM*,12,-9%,.
C[C@]12CC[C@@H]3c4ccc(O)cc4C(=O)C[C@H]3[C@@H]1CC[C@@H]2O,-15%,1%,0%,-24,-10%,6%
O=C(NCC(c1ccco1)N1CCc2ccccc21)c1ccc([N+](=O)[O-])cc1 (centres undefined),-22%,-14%,-13%,-4,-4%,.
COc1ccc(-c2cc(C(=O)N3CCCCCC3)c3ccccc3n2)c(OC)c1,12µM*,-25%,?,?,-7%,-4%[56.1 µM]
CN(Cc1ccccc1)C(=O)c1ccc(NC(=O)Cc2ccc(NC(=O)C3CCN(C(=O)C4CCC4)CC3)cc2)cc1,?,13%,?,-20,-5%,.
O=C1CC(SC(=NCc2ccc3c(c2)OCO3)Nc2ccccc2)C(=O)N1c1ccccc1 (centres undefined),?,-4%,?,-2,-20%,-6%
Cc1cc(N2CCCC2)nc2ccc(NC(=S)NCCCN3CCC(C)CC3)cc12,?,?,?,-140*,18µM*,3%
CC(C)c1ccc2[nH]c(O)c(N=NC(=O)c3cccc(S(=O)(=O)N4CCCCC4)c3)c2c1,9.2µM*,-5%,12µM*,17,5%,5%
